Measurements: PubChem BioAssay (NCI)
Compounds without any hit were thinned out: in the full panel of roughly 83,000, 20% have a hit.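 Plates (96-well) were seeded with cells, treated with compound at one concentration, and incubated for 48 hours before percent growth was determined.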 Activity calls are given as the source filed them. The calls were made as follows: active = growth percent below 10; inactive = the rest.

How the values were obtained:
Test in all cases: NCI-60 one-dose screen, 48 h (100 = growth as untreated, 0 = no growth, -100 = all killed)
Conditions in all cases: 10 µM unless noted
SNB-75 CNS = system: SNB-75 CNS
SNB-19 CNS = system: SNB-19 CNS
U251 CNS = system: U251 CNS
PC-3 prostate = system: PC-3 prostate
SK-MEL-5 melanoma = system: SK-MEL-5 melanoma
UACC-62 melanoma = system: UACC-62 melanoma
LOX IMVI melanoma = system: LOX IMVI melanoma
SK-MEL-28 melanoma = system: SK-MEL-28 melanoma
SK-MEL-2 melanoma = system: SK-MEL-2 melanoma
HT29 colon = system: HT29 colon

Measured: growth

COc1ccc(-c2c(-c3cc(OC)c(OC)c(OC)c3)noc2N)cc1
inactive: SNB-75 CNS 52.7% | SNB-19 CNS 38.7% | U251 CNS 22.2% | PC-3 prostate 21.8% | UACC-62 melanoma 43.9% | LOX IMVI melanoma 17.6% | SK-MEL-28 melanoma 58.6% | SK-MEL-2 melanoma 72.6%
active: SK-MEL-5 melanoma -60.7%

COc1ccc2c(c1)C(=O)/C(=C/c1cccc(OCC(=O)c3ccccc3)c1)CC2
inactive: HT29 colon 80.9% | SNB-19 CNS 100% | U251 CNS 76.9% | SK-MEL-5 melanoma 39.3% | UACC-62 melanoma 70.2% | LOX IMVI melanoma 70.3% | SK-MEL-28 melanoma 106% | SK-MEL-2 melanoma 67.3%

CCOc1nc(-c2ccccc2)cc2c(O)c(-c3nnco3)[nH]c(=O)c12
inactive: HT29 colon 69% | SNB-19 CNS 72.1% | U251 CNS 32.7% | PC-3 prostate 43.4% | UACC-62 melanoma 56.9% | SK-MEL-28 melanoma 76.1%

CC(C)[O-].CC(C)[O-].CN(CCN(C)Cc1cc(F)cc(F)c1[O-])Cc1cc(F)cc(F)c1[O-].[Ti+4]
active: HT29 colon -25.7% | U251 CNS 4.7% | SK-MEL-5 melanoma -59.5% | UACC-62 melanoma -22.8% | SK-MEL-28 melanoma -23.3% | SK-MEL-2 melanoma -52%
inactive: PC-3 prostate 15.9%

NC(N)=NN=c1c(=O)c2ccccc2c1=O
active: HT29 colon -49.4% | LOX IMVI melanoma -44.9%
inactive: U251 CNS 72.1% | PC-3 prostate 78% | UACC-62 melanoma 103% | SK-MEL-28 melanoma 80% | SK-MEL-2 melanoma 118%

O=C1CCCN1C1CCN(Cc2cc3ccccc3[nH]c2=O)c2ccccc21 (configuration not stated)
inactive: HT29 colon 92.9% | SNB-19 CNS 96.8% | U251 CNS 96.1% | SK-MEL-5 melanoma 86.1% | UACC-62 melanoma 85.5% | LOX IMVI melanoma 90.4% | SK-MEL-28 melanoma 103% | SK-MEL-2 melanoma 96.1%

COc1cc(/C=C/C(=O)c2ccc(F)cc2)ccc1OCCCCCOc1cc2c(cc1OC)C(=O)N1CCCC1C=N2 (configuration not stated)
active: HT29 colon -18.8% | SNB-19 CNS 2.88% | U251 CNS -77.5% | SK-MEL-5 melanoma -78.1% | UACC-62 melanoma -92.4% | LOX IMVI melanoma -94% | SK-MEL-28 melanoma -48% | SK-MEL-2 melanoma -18%

Cc1cc(Cl)ccc1Nc1nc(C(F)(F)F)ccc1C(=O)NCC(=O)N/N=C/c1c(Cl)cccc1Cl
active: PC-3 prostate -16.1%
inactive: SNB-75 CNS 97.7% | SNB-19 CNS 90.5% | U251 CNS 67.7% | SK-MEL-5 melanoma 70.5% | UACC-62 melanoma 63% | LOX IMVI melanoma 56.3% | SK-MEL-28 melanoma 85.7% | SK-MEL-2 melanoma 98.2%

COc1ccc(C2CC(c3ccc(OC)c(OC)c3)=NN2C(=O)c2cc(OC)c(OC)c(OC)c2)cc1 (configuration not stated)
inactive: SNB-19 CNS 38.9% | U251 CNS 26% | UACC-62 melanoma 41.9% | LOX IMVI melanoma 36.1% | SK-MEL-28 melanoma 70.5% | SK-MEL-2 melanoma 12.6%
active: HT29 colon -1.1% | SK-MEL-5 melanoma 5.8%

COc1ccc(Nc2nccc(N3CCN(c4c5ccc(Cl)cc5nc5ccc(OC)cc45)CC3)n2)cc1
inactive: HT29 colon 44.6% | SNB-19 CNS 92.2% | PC-3 prostate 57.9% | UACC-62 melanoma 76.4% | SK-MEL-28 melanoma 105%

N=c1ccn2c(n1)O[C@@H]1[C@@H](O)[C@H](CO)O[C@@H]12
inactive: HT29 colon 54.2% | SNB-19 CNS 64.8% | U251 CNS 52.2% | PC-3 prostate 57.9% | UACC-62 melanoma 81.2% | SK-MEL-28 melanoma 69.9% | SK-MEL-2 melanoma 82.7%

O=C(CCc1nnc(Cn2cncn2)o1)c1nc2ccccc2[nH]1
inactive: SNB-75 CNS 99.1% | SNB-19 CNS 111% | U251 CNS 103% | SK-MEL-5 melanoma 105% | UACC-62 melanoma 97.9% | LOX IMVI melanoma 94.4% | SK-MEL-28 melanoma 105%

CCC(O)C(C)(C)C (configuration not stated)
inactive: SNB-75 CNS 108% | SNB-19 CNS 109% | PC-3 prostate 108% | SK-MEL-5 melanoma 113% | UACC-62 melanoma 104% | LOX IMVI melanoma 93% | SK-MEL-28 melanoma 121% | SK-MEL-2 melanoma 129%

COC(=O)CCC1=C(CC(=O)OC)C(C)=N/C1=C\c1[nH]c(-c2ccc[nH]2)cc1OC
inactive: SNB-75 CNS 12.9% | SNB-19 CNS 69.3% | U251 CNS 26.5% | SK-MEL-28 melanoma 56.9%
active: SK-MEL-5 melanoma -22.7% | UACC-62 melanoma -4.87% | LOX IMVI melanoma -48.3%

Clc1ccc([C@@H]2C[C@@H]3Cc4cc(Br)c5ccccc5c4N2O3)c(Cl)c1
inactive: SNB-75 CNS 56.2% | SNB-19 CNS 83.8% | U251 CNS 60.6% | SK-MEL-5 melanoma 93.8% | UACC-62 melanoma 62.8% | LOX IMVI melanoma 72.1% | SK-MEL-28 melanoma 69.9%

COC(=O)CCC1=C(C)/C(=C/c2[nH]c(-c3ccc[nH]3)cc2OC)N=C1C
active: SNB-75 CNS -32% | U251 CNS -1.49% | SK-MEL-5 melanoma -92% | UACC-62 melanoma -49.6% | LOX IMVI melanoma -64.3% | SK-MEL-28 melanoma -0.539%
inactive: SNB-19 CNS 44.7%

COc1ccc(-c2cc(Cc3cccs3)c(=O)n(Cn3cncn3)n2)cc1
inactive: SNB-75 CNS 106% | SNB-19 CNS 91.8% | U251 CNS 97.2% | SK-MEL-5 melanoma 92.9% | UACC-62 melanoma 86.2% | LOX IMVI melanoma 98% | SK-MEL-28 melanoma 108%

C=CCOc1ccc2c(c1)CC[C@@H]1[C@@H]2CC[C@@]2(C)[C@H]1CC[C@]2(C)O
inactive: SNB-75 CNS 93.3% | SNB-19 CNS 110% | U251 CNS 74.7% | SK-MEL-5 melanoma 95.3% | UACC-62 melanoma 85% | LOX IMVI melanoma 76.2% | SK-MEL-28 melanoma 97.2%

CCOC(=O)c1c(NC(=O)C2CCCCC2C(=O)O)sc2c1CCCC2 (configuration not stated)
inactive: SNB-75 CNS 97.3% | SNB-19 CNS 99.8% | U251 CNS 99.1% | SK-MEL-5 melanoma 95.1% | UACC-62 melanoma 103% | LOX IMVI melanoma 90% | SK-MEL-28 melanoma 110% | SK-MEL-2 melanoma 107%

O=C1NCC(Nc2ccc(Br)cc2Cl)C(=O)N1 (configuration not stated)
inactive: SNB-75 CNS 91% | SNB-19 CNS 102% | U251 CNS 123% | SK-MEL-5 melanoma 104% | UACC-62 melanoma 101% | LOX IMVI melanoma 105% | SK-MEL-28 melanoma 110%

CC(NC(=O)C(C)Oc1ccc(Cl)cc1Cl)C(=O)O (configuration not stated)
inactive: SNB-19 CNS 96.2% | U251 CNS 105% | PC-3 prostate 102% | SK-MEL-5 melanoma 101% | UACC-62 melanoma 91.7% | SK-MEL-28 melanoma 113% | SK-MEL-2 melanoma 97.4%

O=[N+]([O-])c1ccc(N/N=C/c2c(O)ccc3ccccc23)nc1
inactive: SNB-19 CNS 62.7% | U251 CNS 35.8% | SK-MEL-5 melanoma 40% | UACC-62 melanoma 41.7% | LOX IMVI melanoma 21% | SK-MEL-28 melanoma 64.8%

C[N+]1(CCC[N+]2(C)C[C@@H]3[C@H](C2)[C@@H]2C=C[C@H]3C2)CCOCC1 (some centres not stated)
inactive: SNB-75 CNS 103% | SNB-19 CNS 107% | U251 CNS 109% | SK-MEL-5 melanoma 106% | UACC-62 melanoma 97.7% | LOX IMVI melanoma 96% | SK-MEL-28 melanoma 109%

COC(=O)CCC1=C(C)C(C)=N/C1=C\c1[nH]c(-c2ccc[nH]2)cc1OC
inactive: SNB-19 CNS 35% | SK-MEL-28 melanoma 10.7%
active: U251 CNS -22.9% | SK-MEL-5 melanoma -91.5% | UACC-62 melanoma -67.4% | LOX IMVI melanoma -55.5%

COc1ccc(OC)c2c1[nH]c(=O)c1c3ccccc3cn21
active: SNB-75 CNS -77.2% | SNB-19 CNS -48.4% | U251 CNS -97% | SK-MEL-5 melanoma -98.8% | UACC-62 melanoma -100% | LOX IMVI melanoma -84.8% | SK-MEL-28 melanoma -83.8% | SK-MEL-2 melanoma -56.8%

COc1ccc(/C=N\Nc2ccc([N+](=O)[O-])cn2)cc1OC
active: SNB-75 CNS -0.426% | U251 CNS -18.5%
inactive: SNB-19 CNS 39.7% | SK-MEL-5 melanoma 85.5% | UACC-62 melanoma 81.7% | LOX IMVI melanoma 68.7% | SK-MEL-28 melanoma 79.5%

CCCOc1ccc2c(c1)CC[C@@H]1[C@@H]2CC[C@@]2(C)[C@H]1CC[C@]2(C)O
inactive: SNB-75 CNS 73.4% | SNB-19 CNS 94.3% | U251 CNS 72% | SK-MEL-5 melanoma 92.7% | UACC-62 melanoma 95.8% | LOX IMVI melanoma 65% | SK-MEL-28 melanoma 85.3%

Oc1ccccc1C=Nc1ccccc1N=Cc1ccccc1O.[Cu+2]
inactive: SNB-75 CNS 47.9% | SNB-19 CNS 91.7% | U251 CNS 61.8% | SK-MEL-5 melanoma 24.1% | UACC-62 melanoma 43.9% | LOX IMVI melanoma 47.6% | SK-MEL-28 melanoma 85.1%

COc1ccc(-c2cc(Cc3cccs3)c(=O)n(Cn3ccc4ccccc43)n2)cc1
inactive: SNB-75 CNS 92.6% | SNB-19 CNS 102% | U251 CNS 104% | SK-MEL-5 melanoma 104% | UACC-62 melanoma 87.7% | LOX IMVI melanoma 96.5% | SK-MEL-28 melanoma 114%

CCOc1cc(-c2ccc[nH]2)[nH]c1/C=C1\N=C(C)C(C(=O)OC)=C1C
inactive: SNB-19 CNS 11.9%
active: SNB-75 CNS -65% | U251 CNS -62.4% | SK-MEL-5 melanoma -93% | UACC-62 melanoma -74.7% | LOX IMVI melanoma -56.5% | SK-MEL-28 melanoma -83.5%

O=C(CCc1nnc(Cn2ccnc2)o1)c1nc2ccccc2[nH]1
inactive: SNB-75 CNS 97.9% | SNB-19 CNS 108% | U251 CNS 110% | SK-MEL-5 melanoma 104% | UACC-62 melanoma 91% | LOX IMVI melanoma 90.4% | SK-MEL-28 melanoma 116%

CC1=CSC2=NCCN12
inactive: SNB-75 CNS 98.4% | SNB-19 CNS 101% | U251 CNS 109% | SK-MEL-5 melanoma 106% | UACC-62 melanoma 100% | LOX IMVI melanoma 94.4% | SK-MEL-28 melanoma 118%

c1coc([C@@H]2C[C@@H]3Cc4ccc5ccccc5c4N2O3)c1
inactive: SNB-19 CNS 104% | U251 CNS 102% | SK-MEL-5 melanoma 101% | UACC-62 melanoma 103% | LOX IMVI melanoma 103% | SK-MEL-28 melanoma 111%

CCCCCCC(C)(O)c1ccccc1 (configuration not stated)
inactive: SNB-75 CNS 90.6% | SNB-19 CNS 104% | U251 CNS 109% | SK-MEL-5 melanoma 109% | UACC-62 melanoma 96.5% | LOX IMVI melanoma 92% | SK-MEL-28 melanoma 115%

COc1ccc2nccc(/C=C/c3ccnc4ccc(OC)cc34)c2c1
inactive: SNB-19 CNS 109% | U251 CNS 107% | SK-MEL-5 melanoma 116% | UACC-62 melanoma 109% | LOX IMVI melanoma 106% | SK-MEL-28 melanoma 92.8% | SK-MEL-2 melanoma 112%

CC(=O)c1nc2ccccc2n1CCn1cc(CC(N)C(=O)O)c2ccccc21 (configuration not stated)
inactive: SNB-75 CNS 74.7% | SNB-19 CNS 92.6% | U251 CNS 102% | SK-MEL-5 melanoma 96.1% | UACC-62 melanoma 79.5% | LOX IMVI melanoma 89.4% | SK-MEL-28 melanoma 109%
